# TbPYK inhibitor – qHTS of Trypanosoma Brucei Inhibitors; Potency, µM (highest dose often 76.8 µM), without a hit: top-dose activity, negative = inhibition, most hits filed as inhibitors; actives 0.12% (n = 410,000); AID 624173, 2012; TbPYK enzyme, Kinase-Glo Plus ATP luminescence, 45 min; note: potency is the fitted concentration of half-maximal effect; % is set by controls: 0 for no effect and ±100 for the full control effect; nearly all actives have a fitted effect of over 50% in size
#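 TbPYK + substrate in 50 mM TEA pH 7.2, 100 mM KCl, 10 mM MgCl2, 0.05% BSA, 0.01% Tween-20; cpd pinned; ADP 130 uM final; 45 min RT; Kinase-Glo Plus 10 min; luminescence endpoint.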
# Sm TGR inh – qHTS Assay for the Inhibitors of Schistosoma Mansoni Peroxiredoxins; Schistosoma mansoni thioredoxin glutathione reductase (TGR), Q962Y6; purified TGR, DTNB reduction, TNB absorbance 405 nm; Potency, µM (series often up to 114 µM), for inactives: at the highest dose activity change, negative = inhibition, actives largely listed as inhibitors; actives 3% (n = 360,000); note: potency is the fitted concentration of half-maximal effect; % is set by controls: 0 for no effect and ±100 for the full control effect; nearly all actives have a fitted effect of over 60% in size
#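 First, TGR (20 nM dispensed) and NADPH were mixed with compound. Second, a 15 min room-temperature incubation followed. Third, further NADPH and then DTNB were added to start the reaction. Finally, TNB absorbance was monitored kinetically.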
# Shiga inhibitor – A qHTS for Small Molecule Inhibitors of Shiga Toxin | Vero cells, Shiga toxin protein synthesis inhibition reporter | inhibition, % at 38.7 µM | actives 9.2% (n = 290,000); in the data active = inhibition mostly above about 28%, no sharp cut-off; inactive = mostly below about 43%; note: 0% is about no effect
# Cycloheximide cs – Cycloheximide Counterscreen for Small Molecule Inhibitors of Shiga Toxin; actives 12% (n = 300,000); cell reporter, cycloheximide protein synthesis inhibition counterscreen; max response, %; in the data active = max response mostly above about 13%, no sharp cut-off; inactive = mostly below about 14%; note: read at 38.3 µM for the half of the compounds with a filed dose; 0% is about no effect
# Giardia FBPA inh – qHTS Assay for Inhibitors of Fructose-1,6-bisphosphate Aldolase from Giardia Lamblia; A8B2U2; purified Giardia FBPA; Potency, µM (highest dose often 59.6 µM), without a hit: at the top dose activity, negative = inhibition, actives largely listed as inhibitors; actives 0.71% (n = 290,000); AID 2451, 2010; note: potency is the fitted concentration of half-maximal effect; % is set by controls: 0 for no effect and ±100 for the full control effect; nearly all actives have a fitted effect of over 55% in size
#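 Giardia FBPA (40 nM reagent) was preincubated 10 min at RT with compound (up to 57.5 uM final), then substrate plus GAPDH/TPI/NAD/arsenate coupling system with diaphorase/resazurin was added; resorufin fluorescence (525/598 nm) was read after 20 min.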
# LmPK inhibitor – qHTS Assay for Inhibitors of Leishmania Mexicana Pyruvate Kinase (LmPK) | Q27686 | purified LmPK, Kinase-Glo ATP luminescence, 1 h | Potency, µM (top dose mostly 57.5 µM), for inactives: top-dose activity change, negative = inhibition, actives largely listed as inhibitors | actives 0.37% (n = 290,000) | AID 1721, 2009; note: potency is the fitted concentration of half-maximal effect; % is set by controls: 0 for no effect and ±100 for the full control effect
# Target sequence (Q27686 whole entry, looked up): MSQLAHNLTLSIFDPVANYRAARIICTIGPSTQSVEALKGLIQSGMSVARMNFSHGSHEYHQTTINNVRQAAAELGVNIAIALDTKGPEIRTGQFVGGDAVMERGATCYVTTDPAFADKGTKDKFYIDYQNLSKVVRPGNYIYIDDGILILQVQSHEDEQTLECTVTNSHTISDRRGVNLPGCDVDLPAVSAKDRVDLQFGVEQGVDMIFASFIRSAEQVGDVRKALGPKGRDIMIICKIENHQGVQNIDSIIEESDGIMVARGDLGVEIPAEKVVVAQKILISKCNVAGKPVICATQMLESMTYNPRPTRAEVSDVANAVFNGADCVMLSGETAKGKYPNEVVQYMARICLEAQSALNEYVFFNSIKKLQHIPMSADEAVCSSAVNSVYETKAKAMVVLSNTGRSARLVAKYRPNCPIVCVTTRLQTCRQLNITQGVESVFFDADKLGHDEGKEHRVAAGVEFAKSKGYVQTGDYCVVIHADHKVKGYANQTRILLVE
#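 Purified LmPK (0.1 nM) with 0.5 mM PEP and 0.1 mM ADP in imidazole buffer pH 7.2 with MgCl2/KCl, 1 h at room temperature. ATP formed was read by luciferase luminescence and normalized to no-enzyme and uninhibited controls.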
# * hit, by the source's call; ? = inconclusive; . = not tested or not shown; ! = not confirmed by another sample; [ ] = remark or other dose. The entries come from a sample that favours hits as a whole. Unless noted, calls come from the whole dose curve; as a rule, active = well fitted curve in the direction sought with a large enough effect; inconclusive = small, poorly fitted or top-dose-only effect, or another doubt; inactive = no such curve, though single readings can be large; an effect the other way counts as inactive or inconclusive.
SMILES,TbPYK inhibitor,Sm TGR inh,Shiga inhibitor,Cycloheximide cs,Giardia FBPA inh,LmPK inhibitor
O=C(O)/C=C/c1ccc(S(=O)(=O)Nc2ccccc2C(=O)Nc2ccc(F)cc2)cc1,-4.0%,44.7µM*,-6.2,5.0,16.9%,1.3%
N#Cc1c(N)nc2c(c1-c1cccc(O)c1)CCCCCC2,1.9%,7.2%,-9.8,-4.8,7.6%,-0.6%
COc1cc(C(C)=O)ccc1OCCCN1CCC(c2noc3cc(F)ccc23)CC1,-6.9%,.,.,.,.,.
COc1cccc(CNc2ccccn2)c1O,0.6%,28.2µM*,.,33.7*,12.4%,-0.4%
CC[n+]1ccc(/C=C/c2ccc(N(C)C)cc2)c2ccccc21,?,-21.3%,-24.0,-4.9,-13.8%,15.8µM*
O=C1c2cc(CO)cc(O)c2C(=O)c2c(O[C@@H]3OC(CO)[C@@H](O)[C@@H](O)[C@@H]3O)cccc21 (some centres not stated),0.2%,.,.,.,.,.
COCCn1cnc2c1c(=O)n(CC(=O)c1ccc3c(c1)OCCO3)c(=O)n2Cc1ccccc1,-8.2%,-1.2%,19.1,9.7*,-0.5%,8.1%
CN(C)C=Nc1ccc([N+](=O)[O-])c2ccccc12,-2.5%,.,.,.,.,.
COc1ccc(N2C(=O)CC(n3cnc4ccccc43)C2=O)cc1 (configuration not stated),-5.5%,-22.1%,-3.7,-5.9,-0.1%,16.9%
CC(=O)Nc1ccc(N/C=C/C(=O)c2ccc(Cl)cc2)cc1,-2.0%,-13.3%,27.1,11.7,3.7%,2.9%
CC(=O)N1CCN(c2ccc(NC(=O)c3ccccc3)cc2)CC1,1.2%,1.2%,39.3*,22.8*,9.3%,-7.6%
Cc1ccc2cc(CN(Cc3ccc(F)cc3)Cc3nnnn3C3CCCC3)c(=O)[nH]c2c1,1.7%,-4.8%,14.6,12.4*,?,4.3%
Cc1ccccc1OCCCCn1c(-c2ccc(Cl)cc2)nc2ccccc2c1=O,-2.5%,3.9%,.,.,.,.
CCn1c(=N)n(CC(=O)c2cccc([N+](=O)[O-])c2)c2ccccc21,2.7%,6.7%,80.8*,37.5*,4.5%,-1.6%
COC(=O)c1cc(COC(=O)CNC(=O)c2ccc(Br)cc2)oc1C,1.6%,.,.,.,.,.
CN(C(=O)COc1cc(C(F)(F)F)nn1C)c1ccccc1,5.0%,.,14.8,-1.8,2.0%,4.3%
Oc1ccc(/C=N/n2cc(-c3ccccc3)[nH]c2=S)cc1,?,-0.7%,12.6,9.7,3.7%,-9.4%
COC(=O)CN1C(=O)[C@H]2[C@@H](c3ccc(C)o3)N3C(=O)CN(Cc4ccc(-c5ccccc5)cc4)C(=O)[C@@]3(C)[C@H]2C1=O,?,10µM*,-5.4,-1.0,-8.9%,-0.4%
O=C(Cn1cnc2c(nnn2-c2ccc(F)cc2)c1=O)NCc1ccco1,0.0%,79.4µM*,-2.2,-1.8,0.6%,2.0%
CC(=O)c1ccc2c(c1)OCCOCCOc1ccccc1OCCOCCO2,3.8%,-1.9%,-2.5,-1.7,3.6%,1.0%
Cc1cccc(NC(=O)Cn2c(=O)n(Cc3ccccc3)c(=O)c3oc4ccccc4c32)c1C,3.4%,5.1%,.,.,.,.
Cc1ccc(NC(=O)C2CCCN2S(=O)(=O)c2cccc3nsnc23)c(Br)c1 (configuration not stated),2.4%,-1.2%,.,.,.,.
CC1CCCN(c2ncnc3c2cnn3-c2ccccc2)C1 (configuration not stated),2.8%,-2.1%,50.3,19.5*,-8.2%,-12.3%
O=C(N=C1SCC(=O)N1c1ccccc1Cl)c1ccco1,-2.4%,3.9%,104.2*,29.6*,-18.8%,-2.2%
CN(C)CCCn1c(=O)n(CCc2ccccc2)c(=O)c2c3c(sc21)CCCCC3,0.7%,11.7%,-11.2,-3.5,-8.8%,-1.0%
SMILES,TbPYK inhibitor,Sm TGR inh,Shiga inhibitor,Cycloheximide cs,Giardia FBPA inh,LmPK inhibitor
CCCN1CCC(=O)N(CCSc2ccc(NC(C)=O)cc2)CC1,5.2%,-2.6%,107.7*!,64.4*!,1.5%,3.5%
COc1ccc(NC(=O)c2ccco2)cc1NC(=O)c1ccccc1F,-2.1%,-4.9%,5.0,-6.3,3.5%,4.7%
CCc1ccc(-c2nc3cc(NC(=O)c4ccc(C)c(C)c4)ccc3o2)cc1,12.1%,3.9%,.,.,.,.
CSc1ccccc1OCc1cc(C(=O)NCCn2nc(C)cc2C)no1,3.1%,-1.5%,6.4,10.7*,4.5%,6.2%
COc1ccc(-c2nc(NC(=O)C3CC(=O)N(c4ccc5c(c4)OCCO5)C3)sc2C)cc1 (configuration not stated),-19.4%,-4.0%,40.6,28.2*,-5.8%,2.9%
Cc1ccc(C)c(NC(=O)Cn2c(=O)n(Cc3ccc4c(c3)OCO4)c(=O)c3oc4ccccc4c32)c1,0.0%,3.5%,.,.,.,.
C=CC[C@@H]1C=C[C@H](O/N=C(\C)CCN2CCCCc3nc(C)c(C)cc32)[C@H](CO)O1,.,.,.,.,0.6%[12.9 µM],.
O=C(NCCc1ccccc1)c1ccccc1NC(=O)C1CCCO1 (configuration not stated),3.0%,.,66.9*,29.9*,2.7%,0.2%
CCOc1ccc(C(=O)NC(=S)Nc2ncccc2C)cc1[N+](=O)[O-],-2.2%,15.1%,32.6*,24.7*,?,1.7%
CCOC(=O)c1scc(-c2ccc(C)cc2)c1S(=O)(=O)N1CCN(c2ccccc2F)CC1,-24.2%,-0.2%,.,.,.,.
COc1cc(C#Cc2c(-c3ccccc3)n(C)c3ccccc23)cc(OC)c1,-4.7%,7.94µM*,-5.8,1.9,3.3%,-0.8%
CC(C)NCC(O)COc1ccc(COCCOC(C)C)cc1 (configuration not stated),-2.8%,.,28.0*,11.1,-0.1%,.
CC(C)N(Cc1cc2ccccc2[nH]c1=O)C(=O)c1ccco1,1.2%,28.2µM*,-4.4,5.1,-10.7%,-0.4%

# Screening data deposited in PubChem BioAssay by National Center for Advancing Translational Sciences (NCATS).
